# PubChem BioAssay (NCATS)
# Inconclusive results are not listed. Where a call stands in place of a potency, no number is given. The source made the active and inactive calls. Calls come from the whole dose curve; as a rule, active = well fitted cell-killing curve with a large enough effect; inconclusive = small, poorly fitted or top-dose-only effect; inactive = flat fitted curve, though single readings scatter.
# Experiment: Quantitative highthroughput screen to assess conditional lethalithy of NOMO1 cells grown in RPMI1640 with untreated serum (RPMI+s) (AID 1963876); note: nearly all actives have a fitted effect of over 35% in size
# Conditions: NOMO1 AML cells in RPMI+serum, CellTiter-Glo viability, 48 h; series mostly up to 45.8 µM
# Description: Assay Provider: Jason Cantor Ph.D.
# Department of Biochemistry
# University of Wisconsin-Madison, Madison, WI, USA
# Chemical screening studies have identified drug sensitivities across hundreds of cancer cell lines but most putative therapeutics fail to translate. Discovery and development of drug candidates in models that more accurately reflect nutrient levels in human blood is a major challenge. Here we performed high-throughput screens in conventional versus Human Plasma-Like Medium (HPLM) to identify compounds that were "missed" when screening using the artificial culture condition. Sets of conditional anticancer compounds spanned phases of clinical development and included non-oncology drugs were assessed. […] We also traced conditional phenotypes for several chemotherapeutics to availability of HPLM-specific metabolites and confirmed others for compounds whose reported targets are encoded by nonessential genes. Our findings establish generalizable strategies for exploiting conditional lethality in HPLM to reveal therapeutic candidates and mechanisms of action in cancer cells.
# Described herein are the results of each viability screens against three cell lines: NOMO1 (an acute myeloid leukemia cell line); P12-Ichikawa (a T-cell acute lymphoblastic leukemia); and SEM (a B-cell ALL). Each assay was screened using 3 different cell culture media: homemade human plasma-Like medium with 10% dialyzed fetal bovine serum (HPLM+ds); RPMI1640 with 10% untreated FBS and 5mM glucose (RPMI+s); and RPMI1640 with 10% dialyzed fetal bovine serum and 5 mM glucose (RPMI+ds).
# PROTOCOL TABLE (as described by Inglese J, Shamu CE and Guy RK. 2007)
# SEQUENCE No. (e.g., 1, 2, 3, etc.); […] (e.g., Cells, Incubation, Reagent, etc.); VALUE and DESCRIPTION.
# 1; Cells; 5 uL; white, solid bottom 1536-well Greiner assay plate.
# 2; Compounds; 23 nL; Kalypsis pin tool (Wako USA) equipped with a 1536-well pin head to transfer to the assay plates.
# 3; Incubation; 48 hours; 37C incubation.
# 4; Reagent; 3 uL; CellTiter Glo (Promega).
# 5; Incubation; 5 min, room temperature
# 6; Detection; Luminescence, Viewlux PerkinElmer.
# NOTES (numbers refer to Sequence numbers above)
# 1. Briefly, 5 ul of cell reagent was dispensed using a Multidrop Combi Dispenser. The NOMO1 and SEM cells were plated at 500 cells/well and the P12-Ichikawa line at 1000 cells/well.
# 2. After seeding the cells, 23 nL of MIPE 4.1 library compounds (in DMSO) were added to each plate using a Kalypsys 1536 Pintool dispenser. Bortezomib at final concentration of […] and DMSO were added to each plate as positive and negative controls respectively. For each screen, MIPE 4.1 compounds were added over an eleven-point concentration range […] in 3-fold dilutions.
# 3. Each plate was covered with a stainless steel gasketed lid to prevent evaporation and incubated for 48 hour at 37C, 95% relative humidity, and 5% CO2.
# 4-5. Three microliter CellTilter-GloTM luminescent substrate mix (Promega) reagent was added to the assay plate and incubated at room temperature for 5 min.
# 6. The luminescence signal was measured using a ViewLux (PerkinElmer) multiplate reader with a 2 second exposure time per plate. Data for each compound were normalized as percent viability such that measurements for DMSO and the empty well controls in each plate were defined as 100% and 0%, respectively.
# Potency is the fitted concentration of half-maximal effect.
row,SMILES,Potency
1,CN(C)CCN1C(=O)c2cccc3cc(N)cc(c23)C1=O,14.8 µM (active)
2,CCOC(=O)Nc1ccc(NCc2ccc(F)cc2)nc1N,inactive
3,COC1=C(OC)C(=O)C(CC=C(C)CCC=C(C)CCC=C(C)CCC=C(C)CCC=C(C)CCC=C(C)CCC=C(C)CCC=C(C)CCC=C(C)CCC=C(C)C)=C(C)C1=O,inactive
4,O=C1c2c(O)cccc2[C@@H]([C@@H]2O[C@H](CO)[C@@H](O)[C@H](O)[C@H]2O)c2cc(CO)cc(O)c21,inactive
5,Nc1nc(OCc2ccccc2)c2[nH]cnc2n1,inactive
6,NC(N)=NC(=O)c1nc(Cl)c(N)nc1N,0.935 µM (active)
7,COc1ccc(-c2nc(N3CCOCC3)c3sc(CN(C)c4ncc(C(=O)NO)cn4)cc3n2)cn1,0.0209 µM (active)
8,CC1(C)[C@H](O[C@H]2O[C@H](C(=O)O)[C@@H](O)[C@H](O)[C@H]2O[C@@H]2O[C@H](C(=O)O)[C@@H](O)[C@H](O)[C@H]2O)CC[C@@]2(C)[C@H]1CC[C@]1(C)[C@H]2C(=O)C=C2[C@H]3C[C@@](C)(C(=O)O)CC[C@]3(C)CC[C@]21C,inactive
9,Cc1cc(Nc2ncc(Cl)c(Nc3ccccc3S(=O)(=O)C(C)C)n2)c(OC(C)C)cc1C1CCNCC1,18.6 µM (active)
10,Cc1cc(C(C)Nc2ccccc2)c2nc(N3CCOCC3)cc(=O)n2c1 (stereo not given),inactive
11,COc1ccc2c(OCc3nnc4ccc(-c5ccccc5)nn34)ccnc2c1,inactive
12,O=C(O)CCCc1c[nH]c2ccccc12,inactive
13,Clc1ccc(COC(Cn2ccnc2)c2ccc(Cl)cc2Cl)cc1 (stereo not given),inactive
14,CCC1(C)CC(=O)NC1=O (stereo not given),inactive
15,Cc1ccc(F)c(NC(=O)Nc2ccc(-c3cccc4[nH]nc(N)c34)cc2)c1,inactive
16,Clc1ccc(Nc2nnc(Cc3ccncc3)c3ccccc23)cc1,inactive
17,COC(=O)[C@]12CCC(C)(C)C[C@@H]1[C@@H]1C(=O)C=C3[C@@]4(C)C=C(C#N)C(=O)C(C)(C)[C@@H]4CC[C@@]3(C)[C@]1(C)CC2,9.35 µM (active)
18,O=C(O)C1=CC(O)C(O)[C@H](O)C1 (stereo not given in full),inactive
19,O[C@@H](COc1cccc2ncccc12)CN1CCN(C2c3ccccc3[C@@H]3[C@H](c4ccccc42)C3(F)F)CC1 (stereo not given in full),inactive
20,CC1CC2C3CCC4=CC(=O)C=C[C@]4(C)[C@@]3(F)[C@@H](O)C[C@]2(C)[C@@]1(O)C(=O)CO (stereo not given in full),inactive

row,SMILES,Potency
1,CCS(=O)(=O)N1CC(CC#N)(n2cc(-c3ncnc4[nH]ccc34)cn2)C1,inactive
2,CCCCCCCCCCCCCCCC(=O)O[C@H]1[C@@H](O)[C@@H](O)[C@@H]([C@H](NC(=O)[C@@H]2C[C@@H](CCC)CN2C)[C@H](C)Cl)O[C@@H]1SC,11.8 µM (active)
3,CN1C(C(=O)Nc2ccccn2)=C(O)c2ccccc2S1(=O)=O,11.8 µM (active)
4,O=c1cc(-c2ccc(O)c(O)c2)oc2cc(O)cc(O)c12,inactive
5,CCc1c2c(nc3ccc(OC(=O)N4CCC(N5CCCCC5)CC4)cc13)-c1cc3c(c(=O)n1C2)COC(=O)[C@]3(O)CC,2.96 µM (active)
6,NC1=N[C@@]2(c3cc(NC(=O)c4ccc(F)cn4)ccc3F)COC[C@@H]2CS1,0.372 µM (active)
7,CCOC(=O)C(C)Oc1cccc2c(=O)n(CC(=O)Nc3ccc4c(c3)OCCO4)ccc12 (stereo not given),inactive
8,COc1cc(N2CCC(C(N)=O)CC2)ccc1Nc1nc(N)c(Cl)c(Nc2ccccc2S(=O)(=O)C(C)C)n1,20.9 µM (active)
9,O=C(O)c1c(Cl)c(Cl)c(Cl)c(Cl)c1-c1c2cc(I)c(=O)c(I)c-2oc2c(I)c(O)c(I)cc12,16.6 µM (active)
10,CCOC(=O)[C@H]1O[C@H]1C(=O)N[C@@H](CC(C)C)C(=O)NCCC(C)C,23.5 µM (active)
11,C=C1[C@H](n2cnc3c(=O)[nH]c(N)nc32)C[C@H](O)[C@H]1CO,18.7 µM (active)
12,COc1ccc(-c2ccc3ncc4c(c3c2)n(-c2ccc(N3CCNCC3)c(C(F)(F)F)c2)c(=O)n4C)cn1,0.526 µM (active)
13,CN(C)c1ccc(Nc2nc(N)n(C(=O)c3c(F)cccc3F)n2)cc1,inactive
14,COc1ccc2c3n(c(=NC(=O)c4cccnc4)nc2c1OC)CCN3,inactive
15,CC(=O)OCC(CCn1cnc2cnc(N)nc21)COC(C)=O,inactive
16,O=C(Nc1cccnc1)N1CCC(Cc2cccc(Oc3ccc(C(F)(F)F)cn3)c2)CC1,10.5 µM (active)
17,CCOC(=O)N1CCN([N+]([O-])=NOc2cc(ON=[N+]([O-])N3CCN(C(=O)OCC)CC3)c([N+](=O)[O-])cc2[N+](=O)[O-])CC1,inactive
18,C[C@H]1c2cccc(O)c2C(O)=C2C(=O)[C@]3(O)C(O)=C(C(N)=O)C(=O)[C@@H](N(C)C)[C@@H]3[C@@H](O)[C@@H]21,inactive
19,COc1ccc(CC2=NN3C([C@@H](CCc4ccccc4)[C@@H](C)O)=NC(C)C3C(=O)N2)cc1OC (stereo not given in full),inactive
20,C=CCNC1=C2C[C@@H](C)C[C@H](OC)[C@@H](O)[C@@H](C)C=C(C)[C@H](OC(N)=O)[C@@H](OC)C=CC=C(C)C(=O)NC(=CC1=O)C2=O,5.26 µM (active)
